Experimental data published in PubChem BioAssay (NCATS).
Inconclusive results are not listed. Activity calls are given as the source filed them. Unless noted, the call rests on the fitted dose curve; in most records, active means well fitted curve in the direction sought with a large enough effect; inconclusive means small, poorly fitted or top-dose-only effect, or another doubt; inactive means no such curve, though single readings can be large; an effect the other way counts as inactive or inconclusive.

Tests used:
[1] = Cell Viability - LYMP1-002 - Assay at 16 hr (AID 948); further: potency means the concentration at half of the fitted maximal effect
Summary of the method: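 LYMP1-002 human lymphoblastoid cells, 2500/well, were treated with compounds for 16 hr at 37 C in complete medium. Viability was read as intracellular ATP by CellTiter-Glo luminescence, and AC50 was derived from a Hill fit to concentration-response data.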

[2] = MultiTox-Fluor Cytotoxicity Assay - LYMP1-002 - Live Cells (AID 955);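 further: potency means the concentration at half of the fitted maximal effect; cells exposed to compound for 16 hours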
Summary of the method: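 Cytotoxicity in the human lymphoblastoid line LYMP1-002 is measured as loss of live-cell protease activity after 16 h treatment in complete culture medium. AC50 is derived from Hill-equation fits of qHTS concentration-response data.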

[3] = MultiTox-Fluor Cytotoxicity Assay - LYMP1-002 - Dead Cells (AID 960); further: nearly all actives have a fitted effect of over 60% in size; further: potency means the concentration at half of the fitted maximal effect
Summary of the method: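 Acute cytotoxicity in a human lymphoblastoid line is scored as rising dead-cell protease signal after 16 hr exposure at 37 C, measured fluorometrically (485/520).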

[4] = MultiTox-Fluor Cytotoxicity Assay - LYMP1-003 - Dead Cells (AID 961); further: potency means the concentration at half of the fitted maximal effect; nearly all actives have a fitted effect of over 70% in size
Summary of the method: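 Dead-cell protease release, detected as bis-AAF-R110 fluorescence at 485/520 nm, was measured in LYMP1-003 cells after 16 h compound treatment at 37 C. AC50 values came from Hill-modeled qHTS curves normalized to DMSO (0%) and 15 uM tetraoctylammonium bromide (100%).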

[5] = MultiTox-Fluor Cytotoxicity Assay - LYMP1-003 - Live Cells (AID 962);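 further: potency means the concentration at half of the fitted maximal effect; cells exposed to compound for 16 hours at 37 °C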
Summary of the method: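 Cells plated at 2500 per well and incubated 5 hr; compounds added and incubated 16 hr at 37 C; MultiTox-Fluor reagent added for 60 min at room temperature; fluorescence of liberated AFC measured at 405/510 nm.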

[6] = Cell Viability - LYMP1-003 - Assay at 24 hr (AID 963); further: potency means the concentration at half of the fitted maximal effect
Summary of the method: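 Acute toxicity in LYMP1-003 lymphoblastoid cells: 24 hr compound treatment at 37 C, ATP measured with CellTiter-Glo after 30 min at room temperature. AC50 derived by fitting the Hill equation to qHTS titrations.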

[7] = Cell Viability - LYMP1-003 - Assay at 40 hr (AID 964); further: potency means the concentration at half of the fitted maximal effect; nearly all actives have a fitted effect of over 60% in size
Summary of the method: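 This qHTS cytotoxicity screen treats human lymphoblastoid cells (LYMP1-003) with compounds for 40 hr and quantifies cellular ATP via luciferase luminescence.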

[8] = Cell Viability - LYMP2-003 (AID 965);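 further: potency means the concentration at half of the fitted maximal effect; cells exposed to compounds for 24 h before reading; nearly all actives have a fitted effect of over 50% in size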
Summary of the method: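 Human lymphoblastoid LYMP2-003 cells, 2500/well, exposed to compounds for 24 h at 37 C in complete medium. Viability read as intracellular ATP by CellTiter-Glo luminescence; AC50 from Hill-equation fits of qHTS concentration-response data.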

[9] = Cell Viability - LYMP2-004 (AID 966); further: potency means the concentration at half of the fitted maximal effect; nearly all actives have a fitted effect of over 65% in size
Summary of the method: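 Acute toxicity is scored as a concentration-dependent drop in intracellular ATP, quantified by luciferase luminescence, in human lymphoblastoid cells exposed to compound for 24 hr. AC50 derives from Hill-equation modelling.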

[10] = Cell Viability - LYMP2-005 (AID 967); further: potency means the concentration at half of the fitted maximal effect
Summary of the method: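 Human lymphoblastoid LYMP2-005 cells, 2,500 per well in complete medium, rested 5 h at 37C then compound-treated 24 h at 37C. Intracellular ATP read by CellTiter-Glo luminescence after 30 min at room temperature; AC50 from Hill-equation fits of concentration-response data.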

[11] = Cell Viability - LYMP2-009 (AID 968); further: potency means the concentration at half of the fitted maximal effect; nearly all actives have a fitted effect of over 55% in size
[12] = Cell Viability - LYMP2-011 (AID 969); further: potency means the concentration at half of the fitted maximal effect; nearly all actives have a fitted effect of over 60% in size
Summary of the method: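 Acute toxicity is scored as a concentration-dependent drop in intracellular ATP of a human lymphoblastoid line after 24 hr treatment. Values are AC50s modeled with the Hill equation.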

[13] = Cell Viability - LYMP2-013 (AID 970); further: potency means the concentration at half of the fitted maximal effect; nearly all actives have a fitted effect of over 55% in size
Summary of the method: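 Acute toxicity was measured in human lymphoblastoid cells (2500/well) exposed to compound titrations for 24 hr, with ATP luminescence (CellTiter-Glo) as read-out and AC50 fitted by Hill equation.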

[14] = Cell Viability - LYMP2-015 (AID 971); further: potency means the concentration at half of the fitted maximal effect; nearly all actives have a fitted effect of over 55% in size
Summary of the method: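 Acute toxicity was scored as a concentration-dependent drop in intracellular ATP in lymphoblastoid cells after 24 hr compound exposure in complete medium. Detection used CellTiter-Glo luciferase luminescence.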

[15] = Cell Viability - LYMP2-017 (AID 972); further: potency means the concentration at half of the fitted maximal effect; nearly all actives have a fitted effect of over 55% in size
Summary of the method: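 Steps: plate 2500 lymphoblastoid cells per well; incubate 5 hr at 37 C; add compound across a concentration series and incubate 24 hr at 37 C; add CellTiter-Glo and read luminescence after 30 min at room temperature; fit Hill curves for AC50.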

[16] = Cell Viability - LYMP2-019 (AID 973)
Summary of the method: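 Cells plated at 2500/well and allowed 5 hr at 37 C before compound addition. After 24 hr incubation, CellTiter-Glo reagent was added, plates sat 30 min at room temperature, and luminescence was recorded.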

[17] = Cell Viability - LYMP2-021 (AID 974)
Summary of the method: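 Concentration-response cytotoxicity in a human lymphoblastoid line: 24 hr treatment at 37 C in complete culture medium, tetraoctylammonium bromide as positive control, luminescent ATP quantitation as viability measure.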

[18] = Cell Viability - LYMP2-023 (AID 975)
Summary of the method: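 Concentration-dependent drop in intracellular ATP measures acute cytotoxicity in a human lymphoblastoid line treated for 24 hours in complete culture medium. AC50 values are taken from Hill-equation fits of qHTS data.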

[19] = target: Pyruvate kinase PKM (Homo sapiens) (UniProt P14618); assay: qHTS Assay for Activators of Human Muscle Pyruvate Kinase (AID 954; active means well fitted curve in the direction sought with a large enough effect, not every such curve was filed as active)
Summary of the method: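 Human PKM2 activity is measured as ATP generation, detected by luciferase-coupled luminescence. The enzyme (0.1 nM) acts on 0.5 mM PEP and 0.1 mM ADP for 1 h at ambient temperature; data are normalized to uninhibited and full-inhibition wells.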

[20] = target: Alpha-galactosidase (Coffea arabica) (UniProt Q42656); assay: Counterscreen for Glucocerebrosidase Inhibitors: qHTS Assay for Coffee Bean alpha-Galactosidase at pH 4.5 (AID 957); further: series mostly up to about 77 µM
Summary of the method: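 AC50 values derive from Hill-equation modeling of concentration-response data, normalized to no-enzyme and full-activity controls. The pH 4.5 citrate assay used 2 nM coffee bean enzyme and 80 uM fluorogenic substrate for 20 min.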

Sequence of Alpha-galactosidase (Coffea arabica) (Q42656 whole entry, looked up): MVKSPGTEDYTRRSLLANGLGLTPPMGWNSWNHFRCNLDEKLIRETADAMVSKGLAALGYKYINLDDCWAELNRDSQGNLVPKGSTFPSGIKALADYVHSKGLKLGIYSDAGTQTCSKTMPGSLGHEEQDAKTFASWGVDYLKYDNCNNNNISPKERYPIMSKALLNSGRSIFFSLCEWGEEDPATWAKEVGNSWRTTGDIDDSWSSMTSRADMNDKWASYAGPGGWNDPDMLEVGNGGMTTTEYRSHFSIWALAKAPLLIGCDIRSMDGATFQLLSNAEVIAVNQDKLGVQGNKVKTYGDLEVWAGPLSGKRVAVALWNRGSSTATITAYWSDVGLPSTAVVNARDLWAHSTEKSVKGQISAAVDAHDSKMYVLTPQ
Sequence of Pyruvate kinase PKM (Homo sapiens) (P14618 whole entry, looked up): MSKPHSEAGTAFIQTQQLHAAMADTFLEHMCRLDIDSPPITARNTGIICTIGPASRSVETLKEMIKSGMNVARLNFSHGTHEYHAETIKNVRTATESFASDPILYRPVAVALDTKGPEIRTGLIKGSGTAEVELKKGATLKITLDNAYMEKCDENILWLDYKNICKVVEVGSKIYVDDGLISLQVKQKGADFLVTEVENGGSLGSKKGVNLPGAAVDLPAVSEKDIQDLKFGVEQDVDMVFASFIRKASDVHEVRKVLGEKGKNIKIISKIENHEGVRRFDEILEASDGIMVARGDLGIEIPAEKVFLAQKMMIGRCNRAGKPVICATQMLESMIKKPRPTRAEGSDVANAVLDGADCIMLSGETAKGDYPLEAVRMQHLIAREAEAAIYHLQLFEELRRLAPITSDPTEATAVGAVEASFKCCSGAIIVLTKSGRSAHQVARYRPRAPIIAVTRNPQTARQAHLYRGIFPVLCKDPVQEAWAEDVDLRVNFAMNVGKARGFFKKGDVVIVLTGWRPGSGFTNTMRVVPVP

O=C(CCl)c1ccc(Cl)cc1Cl
Potency [1]: 15.8 µM (active)
Potency [2]: 7.94 µM (active)
Potency [3]: 7.94 µM (active)
Potency [4]: 10 µM (active)
Potency [5]: 15.8 µM (active)
Potency [6]: 20 µM (active)
Potency [7]: 20 µM (active)
Potency [8]: 10 µM (active)
Potency [9]: 6.31 µM (active)
Potency [10]: 10 µM (active)
Potency [11]: 6.31 µM (active)
Potency [12]: 6.31 µM (active)
Potency [13]: 7.94 µM (active)
Potency [14]: 5.01 µM (active)
Potency [15]: 3.16 µM (active)
Potency [16]: 7.94 µM (active)
Potency [17]: 3.98 µM (active)
Potency [18]: 6.31 µM (active)

C[C@H](N)[C@H](O)c1ccc(O)c(O)c1
outcome [19]: inactive
outcome [20]: inactive

CCCCCCCCCCCC[N+](C)(C)CCOc1ccccc1
Potency [1]: 15.8 µM (active)
Potency [2]: 10 µM (active)
Potency [4]: 12.6 µM (active)
Potency [5]: 31.6 µM (active)
Potency [6]: 12.6 µM (active)
Potency [7]: 31.6 µM (active)
Potency [8]: 50.1 µM (active)
Potency [11]: 31.6 µM (active)
Potency [12]: 39.8 µM (active)
Potency [13]: 31.6 µM (active)
Potency [14]: 31.6 µM (active)
Potency [15]: 39.8 µM (active)
Potency [16]: 39.8 µM (active)
Potency [17]: 39.8 µM (active)
Potency [18]: 50.1 µM (active)

CN(C)CCCN1c2ccccc2Sc2ccccc21
outcome [20]: inactive

CN1[C@@H]2CC[C@H]1CC(OC(=O)c1c[nH]c3ccccc13)C2 (stereo partly drawn)
outcome [20]: inactive

CC1(C)[C@@H]2CC[C@@]1(C)C(=O)C2
Potency [3]: inactive

CC[n+]1c(-c2ccccc2)c2cc(N)ccc2c2ccc(N)cc21
Potency [5]: 12.6 µM (active)
Potency [6]: 15.8 µM (active)
Potency [8]: 31.6 µM (active)
Potency [10]: 6.31 µM (active)
Potency [11]: 15.8 µM (active)
Potency [12]: 12.6 µM (active)
Potency [13]: 15.8 µM (active)
Potency [14]: 15.8 µM (active)
Potency [15]: 15.8 µM (active)
Potency [16]: 12.6 µM (active)
Potency [17]: 20 µM (active)
Potency [18]: 15.8 µM (active)

Oc1ccc(Cl)cc1Sc1cc(Cl)ccc1O
Potency [11]: 39.8 µM (active)
Potency [16]: 39.8 µM (active)
Potency [17]: 39.8 µM (active)
